Shown are actives, neighbours in structure and some others; about 3.5% of the full set was active somewhere.
FBW7 act: FBW7 E3 ligase activators, primary screen, biochemical, AlphaScreen, human; F-box/WD repeat-containing protein 7 (Homo sapiens), Q969H0; AlphaScreen FBW7–phospho-cyclin E peptide binding, activator screen; normalized activity (activation), % at 26.1 µM; 650,000 compounds, 0.13% hits; AID 1259310, 2017; in the data active = normalized activity above about 1.9%;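 note: purified mutant Fbw7 with reduced substrate affinity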
Target sequence (Q969H0 whole entry, looked up): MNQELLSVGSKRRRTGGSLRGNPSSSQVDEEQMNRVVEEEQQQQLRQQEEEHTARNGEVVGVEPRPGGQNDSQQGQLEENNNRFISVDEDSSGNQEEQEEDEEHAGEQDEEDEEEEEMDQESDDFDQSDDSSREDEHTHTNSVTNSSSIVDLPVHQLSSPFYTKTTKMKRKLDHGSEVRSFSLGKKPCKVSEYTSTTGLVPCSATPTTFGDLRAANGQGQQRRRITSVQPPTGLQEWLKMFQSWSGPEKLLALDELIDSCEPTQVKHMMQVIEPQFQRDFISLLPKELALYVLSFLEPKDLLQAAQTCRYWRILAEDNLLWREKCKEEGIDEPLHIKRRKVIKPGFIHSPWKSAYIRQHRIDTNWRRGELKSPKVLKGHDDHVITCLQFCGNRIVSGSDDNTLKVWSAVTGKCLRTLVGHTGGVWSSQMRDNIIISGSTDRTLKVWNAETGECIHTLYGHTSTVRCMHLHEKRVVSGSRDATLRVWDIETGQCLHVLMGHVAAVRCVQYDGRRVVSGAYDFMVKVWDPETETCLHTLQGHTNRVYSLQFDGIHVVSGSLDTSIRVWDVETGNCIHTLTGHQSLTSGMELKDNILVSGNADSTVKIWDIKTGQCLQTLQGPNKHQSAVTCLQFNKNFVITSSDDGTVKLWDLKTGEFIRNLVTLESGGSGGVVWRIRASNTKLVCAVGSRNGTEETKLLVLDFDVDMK
MITF inh: MITF inhibitors, primary screen, biochemical, AlphaScreen, human | Microphthalmia-associated transcription factor (Homo sapiens), O75030 | AlphaScreen MITF homodimerization, bead proximity signal | inhibition, % at 2.6 µM | 650,000 compounds, 0.91% hits; in the data active = inhibition above about 50%
GPR151 activ: activators of human GPR151, primary screen, cell-based, PathHunter beta-arrestin, luminescence; G-protein coupled receptor 151 (Homo sapiens), Q8TDV0; PathHunter beta-arrestin GPR151 cells; activation, % at 11.2 µM; 650,000 compounds, 1% hits; AID 1508602, 2020; in the data active = activation above about 4.9%
TEAD-YAP block: TEAD-YAP interaction inhibition, primary screen, TEAD-YAP interaction inhibitor project, luminescence, HEK-TIYL cells. TEAD-Gal4/YAP UAS-luciferase luminescence. inhibition, % at 9.12 µM. 640,000 compounds, 1.4% hits. AID 1259422, 2018; in the data active = inhibition above about 32%
MITF inh conf: MITF inhibitors, retest of hits, confirmation, biochemical, AlphaScreen, triplicate | shares compounds with MITF inh | AlphaScreen MITF homodimerization, biotin/His-MITF beads | inhibition, % at 2.6 µM | 4,700 compounds, 16% hits;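 active = inhibition above a cutoff derived from the DMSO control wells, cut at about 28% in these data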;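 note: inhibitors lower the bead chemiluminescence by keeping MITF from dimerizing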
AlphaScreen intf2: AlphaScreen optical interference compounds, counter-screen for MITF inhibitor project, biochemical, triplicate; LysRS AlphaScreen counterscreen, signal interference; 4,700 compounds, 7.6% hits; shares compounds with MITF inh; inhibition, % at 2.6 µM;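 active = inhibition above a cutoff derived from the DMSO control wells, cut at about 30% in these data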
Each line names hits and unclear results; the compound was inactive in the other large screens (follow-up assays come after a bar, where shown).

C/C(=C\c1ccccc1)C1C(C#N)=C(N)Oc2n[nH]c(C)c21 (centres undefined)	none
CCOC(=O)C1=C(C)OC(N)=C(C#N)C1c1cccs1 (centres undefined)	none
C=CCc1cc(C)ccc1OCCCCN1CCOCC1	MITF inh 56 | MITF inh conf inactive | AlphaScreen intf2 inactive
COc1ccc(OCCCC(=O)Nc2cc(C)cc(C)c2)cc1	none
O=C(N1CCCCC1)N1c2ccccc2CC(N2CCCCC2)c2ccccc21 (centres undefined)	none
CCN1CCN(CC(=O)N/N=C/c2ccc(C(C)C)cc2)CC1	MITF inh 51.8 | MITF inh conf inactive | AlphaScreen intf2 inactive
CCN1CCN(CCCOc2ccc([N+](=O)[O-])cc2)CC1	MITF inh 66 | MITF inh conf inactive | AlphaScreen intf2 inactive
COc1cccc(CN2CCN(C3CCC(C)CC3)CC2)c1 (centres undefined)	MITF inh 70 | MITF inh conf inactive | AlphaScreen intf2 inactive
Cc1cc(C)c(OCCOCCN2CCN(C)CC2)c(Cl)c1	MITF inh 67 | MITF inh conf inactive | AlphaScreen intf2 inactive
O=C(c1cccnc1)N1CCN(Cc2ccc(Br)cc2)CC1	MITF inh 69.5 | MITF inh conf inactive | AlphaScreen intf2 inactive
O=[N+]([O-])c1cc(C2C=C(c3ccc(Cl)cc3)Nc3nnnn32)ccc1Cl (centres undefined)	MITF inh 65 | MITF inh conf inactive | AlphaScreen intf2 inactive
O=C(c1cccnc1)N1CCN(Cc2cccc(Cl)c2)CC1	MITF inh 64.9 | MITF inh conf inactive | AlphaScreen intf2 inactive
CC(Sc1nc(-c2ccccc2)cc(C(F)(F)F)n1)C(N)=O (centres undefined)	MITF inh 54 | MITF inh conf inactive | AlphaScreen intf2 inactive
O=C(NCc1ccccc1)NC1(C(=O)O)CCCCC1	none
COc1ccccc1NC(=O)CSc1ncnc2ccccc12	none
COCCn1c(=S)[nH]c2cc(C(=O)NCc3ccc(C)cc3)ccc2c1=O	MITF inh 62.0 | MITF inh conf inactive | AlphaScreen intf2 inactive
CCCCCC(O)(CCCCC)C(=O)NN1CCCCC1	MITF inh 72.5 | MITF inh conf inactive | AlphaScreen intf2 inactive
O=C(CN1CCOCC1)Nc1ccc(Br)cn1	none
O=C(Nc1ccc(F)c([N+](=O)[O-])c1)c1ccccc1Br	none
COc1ccc(C(=O)NNC(=O)CSc2nc3sc(C)c(C)c3c(=O)[nH]2)cc1	none
COc1cccc(C2(C)NC(=O)N(NC(=S)NCc3ccc4c(c3)OCO4)C2=O)c1 (centres undefined)	none
COc1ccc(C2(C)NC(=O)N(CC(=O)NC(=O)NCc3ccccc3)C2=O)cc1OC (centres undefined)	none
C/C(=N\NS(=O)(=O)c1ccc(C)cc1)c1c(O)c2ccccc2oc1=O	none
N#Cc1c(NC(=O)Cn2c(=O)sc3ccccc32)sc2c1CCCC2	none
CCN(CC(=O)Nc1ccc(C(C)=O)cc1)CC(=O)Nc1ccc2c(c1)OCCO2	MITF inh 80.1 | MITF inh conf inactive | AlphaScreen intf2 inactive
Cc1ccc(CN2CCNC(=O)C2CC(=O)NCc2cnn(C)c2)cc1 (centres undefined)	none
COc1ccc(C)cc1NC(=O)CNCC1CCCO1 (centres undefined)	MITF inh 53 | MITF inh conf inactive | AlphaScreen intf2 inactive
COc1cccc(-c2csc(N3CCN(C(=O)c4ccc(Cl)cc4)CC3)n2)c1	none
CC(C)n1cnc2c(Nc3ccccc3)nc(-c3cccc(N)c3)nc21	none
C/C(=N\Nc1nc(C)cc(C)n1)c1ccccc1O	none
COC(=O)c1ccc(/C=C2\N=C(c3ccc(F)cc3)OC2=O)cc1	none
CCC(=O)N1c2ccccc2NC2=C(C(=O)CC(c3ccccc3)C2)C1c1ccc(Cl)cc1 (centres undefined)	none
CN(C)C(CNCC(=O)NC1CCCc2ccccc21)c1ccccc1 (centres undefined)	MITF inh 75.6 | MITF inh conf inactive | AlphaScreen intf2 55.8
CCOC(=O)c1ccc(NC(=O)/C(C#N)=C/c2ccc(OC(C)C)c(OC)c2)cc1	none
COc1ccc(CNc2nc(Nc3ccc(N4CCOCC4)cc3)nc3cc(OC)c(OC)cc23)cc1	none
Fc1cccc(CN2CCN(CC3CC=CCC3)CC2)c1 (centres undefined)	MITF inh 83.1 | MITF inh conf inactive | AlphaScreen intf2 inactive
CN1CCCN(Cc2cccc(Oc3ccccc3)c2)CC1	MITF inh 54.8 | MITF inh conf inactive | AlphaScreen intf2 inactive
CCN1CCN(CC(=O)c2ccco2)CC1	MITF inh 70 | MITF inh conf inactive | AlphaScreen intf2 inactive
C=CCc1cc(OC)ccc1OCCN1CCN(C)CC1	MITF inh 67 | MITF inh conf inactive | AlphaScreen intf2 inactive
